Hit rate of the full screen: of about 5,900 compounds, about 120 (2%) were called active. Rule as the data show it: active = percent response mostly above about 71% (no sharp cut-off); inactive = mostly below about 38%. The list is a sample of the results.

The assay concerns MEKK2 (MAP3K2) mutant PB1 domain binding MEK5, human. In words: mutant MEKK2 PB1-MEK5 binding signal retest – biochemical, single concentration, multiplex bead flow cytometry, confirmation (AID 1893).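 Also: higher means compound restores mutant binding toward wildtype level.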 To be noted: Alexa488-MEK5 binding to MEKK2 mutant, at 10 µM, hits give high values.
As for `COc1cc(NC(=S)NCc2ccco2)c(OC)cc1Cl`, the percent response is 3% (inactive).
With `Cc1noc(C)c1S(=O)(=O)N(C)Cc1ccccc1` the figure was 5% (inactive); with `O=C(c1ccco1)N1CCN(c2cccc(Cl)c2)CC1`, 0% (inactive); with `O=C(O)/C(=C/c1cccnc1)NC(=O)c1ccccc1`, 1% (inactive).
Take `O=C(NC1CCN(Cc2ccccc2)CC1)c1ccc(Oc2cc(Cl)cc(Cl)c2)o1`: the percent response is 10% (inactive).
As to `CC1CCN(C2=NC(=O)/C(=C/c3cn[nH]c3-c3ccccc3)S2)CC1`, the percent response was -9% (inactive).
Regarding `C=C(C)C1CC=C(C)/C(=N\NC(=O)CNc2ccccc2OC)C1` (stereo unspecified), the percent response was 10% (inactive).
Turning to `COC(=O)c1cc(NC(=O)c2cc(C(C)(C)C)nn2Cc2cccc(C)c2)ccc1N1CCOCC1`, the percent response is -5% (inactive).
With `COc1ccccc1NC(=S)N1CCN(c2ccc(F)cc2)CC1` the figure was -8% (inactive); with `O=C(CN1CCN(C(=O)c2ccco2)CC1)Nc1ccc(Cl)c(C(F)(F)F)c1`, 7% (inactive); with `CNC(=O)/C(=C\C=C\c1ccccc1)NC(=O)c1ccc([N+](=O)[O-])cc1`, 7% (inactive).
As for `CC(C)CC(=O)NC(=S)NCc1ccccc1`, the percent response was -3% (inactive).
Turning to `CCN1CCN(c2ccc(S(=O)(=O)N3CCCCC3)cc2NC(=O)Cc2c(Cl)cccc2Cl)CC1`, the percent response was 20% (inactive).
On to `COc1ccc(C(=O)C[n+]2ccc(C)cc2)cc1`, for which the percent response is 6% (inactive).
Turning to `Cc1nn(-c2ccccc2)c(NC(=O)c2cccs2)c(-c2ccc(Cl)cc2)c1=O`, the percent response was -4% (inactive).
On to `O=C(NCCC1=CCCCC1)c1ccc(Cl)c([N+](=O)[O-])c1`, for which the percent response was 5% (inactive).
As to `COC(=O)CCc1sc(Nc2ccc(Br)cc2)nc1-c1ccc(OC)cc1`, the percent response was 9% (inactive).
On to `COc1cccc(NC(=S)NCCCN2CCOCC2)c1`, for which the percent response was 6% (inactive).
With `Cc1cn(COC/C=C/c2ccccc2)c(=O)[nH]c1=O` the figure was 2% (inactive); with `O=C(CSc1ccc(-c2ccc(F)cc2)nn1)Nc1ccc2c(c1)OCCO2`, 4% (inactive); with `Cc1cccc(OCC(O)CN2CCN(CCN3C(=O)c4cccc5cccc(c45)C3=O)CC2)c1C` (stereo unspecified), 3% (inactive).
With `COc1cc2c(cc1OC)CN(C(=O)c1ccc(S(=O)(=O)N3CCCCCC3)cc1)CC2`, the percent response was -1% (inactive).
With `C=CCN(CC=C)S(=O)(=O)c1ccc(C(=O)Nc2sc3c(c2C(N)=O)CCCCC3)cc1` the figure was 1% (inactive).
`Cc1cc(Cl)ccc1OCc1nc(-c2ccncc2)no1`: the percent response was -15% (inactive).
As for `Cc1cccc(/C=N/NC(=O)CNc2cccc3ccccc23)n1`, the percent response was 5% (inactive).
For `O=C(CCCO)N/N=C/c1cc(Br)ccc1O`, the percent response was -1% (inactive).
With `Cc1ccc(NC(=S)N(CCCN2CCCC2)Cc2cccn2Cc2ccc(Cl)cc2)cc1` the figure was 13% (inactive).
In the case of `Cc1cccc(CSc2nnc(C)c(=O)n2N)c1`, the percent response is -2% (inactive).
With `CCCCCCCCCCOC(=O)Cn1c(COc2ccc(C)cc2)[n+](C)c2ccccc21` the figure was 74% (active).
Regarding `Cc1ccccc1C(=O)NNC(=O)CN1C(=O)c2ccccc2C1=O`, the percent response is -10% (inactive).
With `CCOC(=O)c1c(Cc2ccc(Cl)cc2)c[nH]c1C` the figure was 0% (inactive); with `O=C(NCCN1CCOCC1)[C@H](Cc1ccccc1)N1C(=O)c2ccccc2C1=O`, 2% (inactive).
As for `CCOc1ccc(C(c2c(C)[nH][nH]c2=O)c2c(C)[nH][nH]c2=O)cc1OCC`, the percent response is -3% (inactive).
As to `CN1CCN(/N=C/c2ccc(C#N)cc2)CC1`, the percent response was -4% (inactive).
As for `Cc1ccc(N2C(=O)CC(N3CCSCC3)C2=O)c(C)c1` (stereo unspecified), the percent response was 2% (inactive).
As for `CN(CC(=O)Nc1cccc(F)c1)CC(=O)Nc1cccc([N+](=O)[O-])c1`, the percent response was -3% (inactive).
`CCOc1ccc(S(=O)(=O)NCCCn2ccnc2)cc1NC(C)=O`: the percent response was -6% (inactive).
On to `COC(=O)c1c(NC(=O)COC(=O)[C@@H](NS(=O)(=O)c2ccccc2)C(C)C)sc2c1CCC2`, for which the percent response is -1% (inactive).
As to `CCOC(=O)Cc1csc(NC(=O)CSc2nc(C)cc(=O)[nH]2)n1`, the percent response is -5% (inactive).
With `CC1(C)Cc2cccc(OCC(=O)N3CCN(c4ccc([N+](=O)[O-])cc4)CC3)c2O1` the figure was 1% (inactive); with `CCCCN1C(=O)/C(=C(/C#N)C(N)=O)c2ccccc21`, -2% (inactive); with `CN(C)CCCNC(=S)N1CCN(c2nc(-c3ccccc3)cs2)CC1`, 14% (inactive).
Turning to `CCc1ccc(-c2nn(-c3ccccc3)cc2CSC(=N)N)cc1`, the percent response is 68% (inactive).
With `COc1ccc(S(=O)(=O)N2CN(CCc3ccc(OC)c(OC)c3)c3nc4ccccc4nc32)cc1` the figure was -4% (inactive); with `Cc1cccn2c(=O)c(/C=C3\SC(=S)N(CC(C)C)C3=O)c(NCCCOC(C)C)nc12`, -25% (inactive).
Turning to `CCc1ccc2nc(Nc3ncc(C(C)=O)c(C)n3)nc(C)c2c1`, the percent response was 0% (inactive).
With `CN(C)CCCNC(=O)c1cc(C(=O)Cc2ccc(Cl)cc2)c[nH]1`, the percent response was 3% (inactive).
As to `CCCCOC(=O)c1ccc(N2C(=O)CC(N3CCN(C/C=C/c4ccccc4)CC3)C2=O)cc1` (stereo unspecified), the percent response is 12% (inactive).
Take `O=C(NCCCN1CCN(c2ccc(F)cc2)CC1)Nc1ccc([N+](=O)[O-])cc1`: the percent response is 26% (inactive).
`COc1ccc(CCNC(=O)CSc2nnc3ccc(-c4ccncc4)nn23)cc1`: the percent response is 6% (inactive).
For the compound `CC(C)C(=O)N1c2ccccc2NC2=C(C(=O)CCC2)C1c1ccc(N(C)C)cc1` (stereo unspecified), the percent response was 10% (inactive).
`C/C(=N\NC(=O)CNC(=O)C(c1ccccc1)c1ccccc1)c1ccc(C)cc1`: the percent response is 7% (inactive).
Regarding `COc1ccc(CC(=O)N2N=C(C)CC2(O)C(F)(F)F)cc1` (stereo unspecified), the percent response was -3% (inactive).
For the compound `COc1cc(Br)c(-c2sc(Nc3ccccc3)n[n+]2-c2ccccc2)cc1OC`, the percent response was 14% (inactive).
Regarding `CCOC(=O)c1c(-c2ccccc2)csc1NC(=S)NC(=O)c1ccccc1`, the percent response was 0% (inactive).
Turning to `CCOC(=O)CN(C)S(=O)(=O)c1ccc(-c2cc(C(=O)OC)sc2C(F)(F)F)cc1`, the percent response was -3% (inactive).
With `Cc1ccc2c(C)c(C(=O)N3CCN(c4ccncc4)CC3)oc2c1C`, the percent response was 31% (inactive).
For the compound `CCN(CC)CCOc1ccc2c(c1)C(=NNC(=O)c1ccccn1)c1cc(OCCN(CC)CC)ccc1-2`, the percent response was 75% (active).
For `Cc1ccccc1-c1ccc(Nc2ccc(C(=O)N3CCOCC3)cc2)nn1`, the percent response is 4% (inactive).
With `N/C(=N\OS(=O)(=O)c1cccc([N+](=O)[O-])c1)c1ccncc1` the figure was 3% (inactive); with `FC(F)(F)c1nc(-c2ccccc2)ncc1-c1nnnn1-c1ccccc1`, -6% (inactive); with `CC(=O)Nc1ccc(N2CCOCC2)c(C(=O)Nc2cccc(C)c2)c1`, 3% (inactive).
On to `CCOc1nnc(C)c2c(C)n(-c3cccc(Cl)c3)nc12`, for which the percent response was -10% (inactive).
Regarding `Cc1cccc(-c2ncc(CN3CCC(CO)(CCCc4ccccc4)CC3)cn2)c1`, the percent response was 9% (inactive).
In the case of `CCNC(=O)CSc1nc(-c2ccccc2)cs1`, the percent response is -1% (inactive).
As for `c1ccc(CN2CCC(N=C3NN=C(c4ccc5c(c4)OCCO5)CS3)CC2)cc1`, the percent response is 52% (inactive).
Regarding `CCOC(=O)c1c(NC(=O)c2ccc(S(=O)(=O)N(C)CC3CCCO3)cc2)sc2c1CC(C)(C)NC2(C)C` (stereo unspecified), the percent response is 7% (inactive).
Consider `Cc1ccc(N(CCC(=O)O)S(=O)(=O)c2cccc(C(F)(F)F)c2)cc1`, for which the percent response was 1% (inactive).
Consider `Cc1ccc2c(c1)C1CN(C)CCC1N2S(=O)(=O)c1ccc(Oc2ccc([N+](=O)[O-])cc2)cc1` (stereo unspecified), for which the percent response is 61% (inactive).
For `O=C(CC1SCCNC1=O)Nc1ccc(Cl)c(Cl)c1` (stereo unspecified), the percent response is 4% (inactive).
In the case of `CC(C)CC(=O)N1CCN(Cc2ccccc2Br)CC1`, the percent response was 3% (inactive).
With `Cn1c(C(=O)NCCCN2CCCCC2)cc2sccc21`, the percent response is 10% (inactive).
Consider `CCOC(=O)c1sc2nc(C)nc(SCC(N)=O)c2c1C`, for which the percent response was 5% (inactive).
Consider `O=C(COC(=O)CNC(=O)c1ccco1)Nc1ccc(F)cc1`, for which the percent response is 1% (inactive).
With `COc1ccccc1N=C(C)C1=C(O)COC1=O` the figure was 7% (inactive); with `O=C(O)C1CCN(c2ccc([N+](=O)[O-])cc2[N+](=O)[O-])CC1`, 6% (inactive).
In the case of `CCC(C)OC(=O)C(C)Oc1ccc(-c2ccccc2)cc1` (stereo unspecified), the percent response is 10% (inactive).
With `O=C(Nc1cccnc1)c1cc(Cl)ccc1Cl`, the percent response is 3% (inactive).
Turning to `CCO[C@H]1OC(C(=O)N2CCOCC2)=C[C@@H](c2ccc3c(c2)OCO3)[C@@H]1CCCO`, the percent response is 4% (inactive).
Take `CCN1CCN(CCNC(=O)c2ccc(/C=C3/Sc4ccccc4N(Cc4cccc(C)c4)C3=O)cc2)CC1`: the percent response is 79% (active).
With `COc1ccc(CCn2c(NN=C3CCCC3)nc3c2c(=O)[nH]c(=O)n3C)cc1` the figure was 3% (inactive).
For `COc1cc(-c2nnc(Cn3cc(C(F)(F)F)ccc3=O)o2)cc(OC)c1OC`, the percent response is 1% (inactive).
For the compound `COc1cccc(Nc2ncccc2C(=O)O)c1`, the percent response was -5% (inactive).
For the compound `CC(C)(C)NC(=O)Cn1cnc([N+](=O)[O-])n1`, the percent response was -7% (inactive).
For `Cc1[nH]c2ccc(S(N)(=O)=O)cc2c1C`, the percent response was -1% (inactive).
With `O=C(NCCCN1CCCCCC1)c1ccc(N2CCCC2=O)cc1` the figure was 38% (inactive); with `Cc1ccc(S(=O)(=O)/N=S(\C)C(C)C)cc1` (stereo unspecified), -3% (inactive); with `COc1cc(-c2nc(-c3ccncc3)no2)cc(OC)c1OC`, 6% (inactive).
Consider `c1ccc(Nc2nc(N3CCOCC3)c3ccccc3n2)cc1`, for which the percent response was 21% (inactive).
As to `COc1ccc(C2CC(=O)Nc3cc(C)c(C)cc32)c(OC)c1OC` (stereo unspecified), the percent response was 4% (inactive).
For the compound `COc1ccc(CNC(=O)C2CCN(S(C)(=O)=O)CC2)cc1`, the percent response was 4% (inactive).
With `COc1cccc(CNCCc2c[nH]c3ccccc23)c1OCc1ccccc1F` the figure was 9% (inactive); with `O=C(Nc1ccn(Cc2ccccc2)n1)c1cccc(F)c1`, -3% (inactive).
With `C=CCN1C=C2C(=O)C(C)(OC(=O)CCc3ccccc3)C(=O)C=C2C=C1c1ccc(C#N)cc1` (stereo unspecified), the percent response is -1% (inactive).
As to `C#CCOCCOCCOCCNc1nc(N2CCN(C(=O)C([C@@H](C)CC)n3cc(C(N)COC(=O)C(F)(F)F)nn3)CC2)nc(N2CCN(C(=O)[C@H](CCCCN)n3cc(C(N)CC(C)C)nn3)CC2)n1` (stereo partly specified), the percent response is 52% (inactive).
Turning to `COC(=O)c1nc2n(n1)C(c1ccc([N+](=O)[O-])cc1)C(C(=O)Nc1ccc(Cl)cc1)=C(C)N2` (stereo unspecified), the percent response was 2% (inactive).
Turning to `COc1cccc(OCC(=O)NNC(=O)c2cnccn2)c1`, the percent response was -1% (inactive).
Turning to `Cc1cnc(NC(=O)Cn2cnc3c2c(=O)n(C)c(=O)n3C)s1`, the percent response was -16% (inactive).
Regarding `Cc1ccc(CNC(=O)Cn2c(=O)c3sccc3n(Cc3cccc([N+](=O)[O-])c3)c2=O)cc1`, the percent response was 2% (inactive).
On to `C[N+](C)(C)CCNC(=O)c1c(O)c2c([nH]c1=O)CCCC2`, for which the percent response was -3% (inactive).
Consider `Cc1nn(-c2ccccc2)c(C)c1NC(=O)CCl`, for which the percent response was -2% (inactive).
`CN1C(=O)/C(=C\c2ccc(-c3ccccc3)o2)SC1=S`: the percent response is -31% (inactive).
As to `Cn1ccc(=Nc2ccc(NC(=O)c3ccc(N=c4ccn(C)c5ccc([N+](=O)[O-])cc45)cc3)cc2)cc1`, the percent response is 28% (inactive).
Regarding `COc1cc(C)nc(N2CCCC(C(=O)NCC(C)C)C2)n1` (stereo unspecified), the percent response was -2% (inactive).
Turning to `Cn1c(=NC(=O)CSCC(=O)N2CCCCC2)sc2ccccc21`, the percent response is 8% (inactive).
With `C[C@H]1CCC(=O)N([C@H](CSc2ccccc2)Cc2ccccc2)CC1` the figure was 8% (inactive).
As for `O=C(c1ccc(Br)o1)N(c1ccccn1)C1CCCCC1`, the percent response is 3% (inactive).
Consider `Cc1nc2cc(S(=O)(=O)C(F)(F)F)ccc2s1`, for which the percent response is -1% (inactive).
For the compound `CCCCCCCCCCOC(=O)Cn1c(COc2cccc(OC)c2)[n+](C)c2ccccc21`, the percent response was 115% (active).
With `O=C(OCc1cc(Cl)ccc1OC(F)F)c1cccnc1` the figure was -8% (inactive); with `CN(C)c1ccc(/C=C2\NC(=S)N(Cc3ccccc3)C2=O)cc1`, -10% (inactive).

(Values after PubChem BioAssay AID1893 (NMMLSC, 2009).)
